These results are taken from PubChem BioAssay AID2284159 (EPA ToxCast).

Calls of active or inactive are those of the source. Rule for the calls: active = hit-call score of the fitted dose curve at least 0.9, where 1 is the maximum; inactive = score below 0.9.

Sequence of human Dopamine Receptor D2L, DRD2 (gene 1813) (P14416 whole entry, looked up): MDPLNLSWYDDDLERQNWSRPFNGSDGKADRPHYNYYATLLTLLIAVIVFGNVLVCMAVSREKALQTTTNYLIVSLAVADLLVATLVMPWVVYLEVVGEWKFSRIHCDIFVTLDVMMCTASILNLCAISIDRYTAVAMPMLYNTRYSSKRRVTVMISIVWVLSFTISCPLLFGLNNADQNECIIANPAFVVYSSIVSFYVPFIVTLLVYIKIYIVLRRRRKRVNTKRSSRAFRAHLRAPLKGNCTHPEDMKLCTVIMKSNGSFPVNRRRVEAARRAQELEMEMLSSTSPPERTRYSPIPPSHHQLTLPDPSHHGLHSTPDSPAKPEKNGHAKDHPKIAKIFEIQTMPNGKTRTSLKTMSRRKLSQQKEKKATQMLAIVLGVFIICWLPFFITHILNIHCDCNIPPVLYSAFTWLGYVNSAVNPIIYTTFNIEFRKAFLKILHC

This assay concerns the target human Dopamine Receptor D2L, DRD2 (gene 1813) (UniProt P14416). Description: ERF_FR_GPCR_hDRD2: Eurofins (ERF) G Protein-Coupled Receptor (GPCR) Radioligand Binding LeadHunter Assay for human Dopamine Receptor D2L Antagonism. On the procedure: ERF_FR_GPCR_hDRD2 is a biochemical, single-readout assay that uses extracted gene-proteins in a cell-free assay. Measurements were taken 1 hour after chemical dosing in a 96-well plate. See D2L Human Dopamine GPCR Binding (Antagonist Radioligand) Assay, Cerep.ERF_FR_GPCR_hDRD2 is an assay component calculated from the ERF_FR_GPCR_hDRD2 assay. It is designed to measure radioligand binding using a type of binding reporter as detected by scintillation counting with radiometry technology.Data from the assay component ERF_FR_GPCR_hDRD2 was analyzed at the assay endpoint, ERF_FR_GPCR_hDRD2, in the positive analysis fitting direction relative to DMSO as the negative control and baseline of activity. Using a type of binding reporter, loss-of-signal activity can be used to understand changes in binding as they relate to gene DRD2. To generalize the intended target to other relatable targets, this assay endpoint is annotated to the gpcr intended target family, where the subfamily is dopamine.
Human cells are incubated for 60 minutes at room temprature with [3H]methyl-spiperone ligand (0.3 nM) and Butaclamol as control inhibitor.Test Sample Requirements: Minimum for 1) Screen: 60 ul of 10 mM stock -OR- 1 mg (pre-weighed) for 10 uM final testing. 2) Dose Response: 90 ul of 10 mM stock -OR- 1 mg (pre-weighed) for a top concentration at 10 uM.
For the molecule `O=C(/C=C/c1ccc(O)cc1)CC(=O)/C=C/c1ccc(O)cc1`, the AC50 was 1550 nM (active).

Usually AC50 stands for the midpoint of the concentration-response curve, whichever way the signal moves.
